“And” between values parts separate entries of the source, which are not always exact repeats. Equal entries are not always repeated. Results filed as inconclusive are left out. The source holds several records for some structures; these can differ, active in one and inactive in another. The source made the active and inactive calls. Unless noted, the call rests on the fitted dose curve; in most records, active means well fitted curve in the direction sought with a large enough effect in the repeat runs; inconclusive means weak or mixed curves; inactive means no such curve, though single readings can be large; an effect the other way counts as inactive or inconclusive.

The target in assay [1] is Estrogen receptor (Homo sapiens) (UniProt P03372). Put plainly: qHTS assay to identify small molecule antagonists of the estrogen receptor alpha (ER-alpha) signaling pathway using the BG1 cell line in the presence of 0.1 nM 17-beta-estradiol (AID 1259244). Further: nearly all actives have a fitted effect of over 50% in size. In outline: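 VM7Luc4E2; 4xERE-luciferase; 0.1 nM E2 final; 22 h co-incubation, 37C; ONE-Glo luminescence after 30 min at room temperature.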
A general note: Quantitative high-throughput screening tests each substance at several concentrations.

Assay [2] in a line: qHTS assay to identify small molecule phospholipidosis (PLD) inducers (AID 1259344; active means well fitted curve in the direction sought with a large enough effect; an effect the other way counts as inactive or inconclusive). In outline:
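HepG2 cells grown on collagen I take up LipidTOX Red while exposed to compound for 24 h; after fixation they are imaged at 20x and pit metrics are extracted.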

Assay [3] in a line: qHTS assay to identify small molecule HDAC inhibitors (AID 1259364). Further: potency means the concentration at half of the fitted maximal effect.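 Further: wild-type HCT-116 cells with endogenous class I/II HDAC activity; nearly all actives have a fitted effect of over 45% in size.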 The procedure, abridged: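 Relative class I and II HDAC activity is taken from the luminogenic signal in HCT-116 cells, with compound exposure 2 hr and reagent development 30 min at room temperature.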
The nature of assay [4]: qHTS assay to identify small molecule HDAC inhibitors - cell viability counter screen (AID 1259365). Further: series mostly up to about 92 µM; nearly all actives have a fitted effect of over 50% in size. The procedure, abridged: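 Following a 2hr exposure of overnight-plated wild-type HCT-116 cells to DMSO-delivered compounds, CellTiter-Glo was added and luminescence recorded after 30min at room temperature.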
Assay [5] is described as follows: qHTS assay to identify small molecule agonists of the sonic hedgehog signaling (Shh) pathway - cell viability counter screen (AID 1259366). Further: nearly all actives have a fitted effect of over 50% in size. The procedure, abridged:
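After a 4hr attachment at 37C, NIH/3T3 cells bearing an integrated Gli1-driven luciferase reporter were dosed with compounds. Treatment lasted 24hr, with the final hour including CellTiter-Fluor for a fluorescence viability measurement.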

Assay [6] in a line: qHTS assay to identify small molecule antagonists of the sonic hedgehog signaling (Shh) pathway - cell viability counter screen (AID 1259367). Further: nearly all actives have a fitted effect of over 55% in size. In outline:
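After a 4 hr settling period, 3T3 Gli1-Luc cells were treated with DMSO-dissolved chemicals and conditioned medium, kept 24 hr at 37C in 5% CO2, and assayed for viability by CellTiter-Fluor fluorescence following 1 hr reagent incubation.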

The nature of assay [7]: qHTS assay to identify small molecule agonists of the sonic hedgehog signaling (Shh) pathway (AID 1259368; calls by dose curve;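 further: NIH/3T3-derived 3T3Gli1-Luc cells carrying a stable Gli1-driven firefly luciferase reporter; series mostly up to about 92 µM; nearly all actives have a fitted effect of over 15% in size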). The procedure, abridged:
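Mouse fibroblast (NIH/3T3) reporter cells with stably integrated Gli1-Luc were treated 24 hr with compound; firefly luciferase luminescence served as the read-out.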

Assay [8] can be described thus: qHTS assay to identify small molecule antagonists of the sonic hedgehog signaling (Shh) pathway (AID 1259369; calls by dose curve; further: nearly all actives have a fitted effect of over 45% in size). The procedure, abridged: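 Conditioned medium drives Shh signalling in 3T3Gli1-Luc cells; compounds in DMSO co-applied, 24hr at 37 C, then luciferase luminescence.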
For assay [9], the target named is Estrogen receptor beta (Homo sapiens) (UniProt Q92731). As to the kind of experiment: qHTS assay to identify small molecule agonists of the estrogen receptor beta (ER-beta) signaling pathway (AID 1259377; active means well fitted activation curve with a large enough effect in the signal ratio in the repeat runs, not every such curve was filed as active; the % refers to the signal ratio). In outline: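 In HEK293T cells bearing a UAS-beta-lactamase reporter under ER-beta control, DMSO-delivered compounds were incubated for 16 hr at 37C. Activity was detected as fluorescence 2 hours after LiveBLAzer B/G FRET substrate addition.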

The target is the same in assay [10]. As to the kind of experiment: qHTS assay to identify small molecule antagonists of the estrogen receptor beta (ER-beta) signaling pathway (AID 1259378; active means well fitted inhibition curve with a large enough effect in the signal ratio in the repeat runs, not every such curve was filed as active; the % refers to the signal ratio). In outline:
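ER-beta-UAS-bla HEK293T (GripTite) cells in 2% charcoal-stripped FBS medium were preincubated 6 hr at 37C, dosed with compound, then stimulated with 1 nM E2 (final) for 16 hr; beta-lactamase reporter read by B/G FRET fluorescence after 2 hr substrate loading.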

The nature of assay [11]: qHTS assay to identify small molecule agonists of the androgen receptor (AR) signaling pathway in the presence of an antagonist - cell viability counter screen (AID 1259379).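 Further: MDA-kb2 human breast cancer cells carrying an MMTV luciferase reporter; series mostly up to about 92 µM; nearly all actives have a fitted effect of over 25% in size.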 In outline:
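A CellTiter-Fluor read-out measured viability of MDA-kb2 reporter cells (MMTV promoter with AR and GR response elements). Treatment: nilutamide 3.0uM final with compounds at 15 concentrations, 16 hr, 37C, 0% CO2.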

Assay [12] can be described thus: qHTS assay to identify small molecule agonists of the estrogen receptor beta (ER-beta) signaling pathway - cell viability counter screen (AID 1259380). Further: nearly all actives have a fitted effect of over 30% in size. Further: potency means the concentration at half of the fitted maximal effect. In outline: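 Cells used were ER-beta-UAS-bla HEK293T in medium with 2% charcoal-stripped FBS. They were treated for 16 hr at 37C. Viability came from CellTiter-Glo luminescence.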
A short description of assay [13]: qHTS assay to identify small molecule antagonists of the estrogen receptor beta (ER-beta) signaling pathway - cell viability counter screen (AID 1259382). Further: series mostly up to about 92 µM; nearly all actives have a fitted effect of over 55% in size. In outline: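 Agonist-stimulated (1nM E2) ER-beta-UAS-bla HEK293T cells are incubated with library compounds for 16 hr at 37C. Cell viability is then assessed in the reporter-assay wells by adding CellTiter-Glo and reading luminescence after 30 min.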

Assay [14] concerns the target Estrogen receptor (Homo sapiens) (UniProt P03372). Put plainly: qHTS assay to identify small molecule agonists of the estrogen receptor alpha (ER-alpha) signaling pathway in the presence of an antagonist (AID 1259383; calls by dose curve; further: top concentration of the series differs between compounds; nearly all actives have a fitted effect of over 15% in size). The procedure, abridged: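 Using VM7Luc4E2 cells seeded 24hr before treatment, antagonist ICI-182,780 (10.0nM final) was added, followed by compounds at 15 concentrations. Plates incubated 22hr; ONE-Glo luminescence quantified reporter activity.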

A short description of assay [15]: qHTS assay to identify small molecule agonists or antagonists of the thyroid stimulating hormone receptor (TSHR) signaling pathway - wild type cell line counter screen (AID 1259384; calls by dose curve). The procedure, abridged: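 Wild-type HEK293 cells were plated 18 h at 37 C/5% CO2, pin-dosed with compound plus Ro20-1724 medium, held 30 min at room temperature, then given cAMP-d2 and anti-cAMP-cryptate; fluorescence was read after 1 h. Fifteen concentrations, triplicate.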

The target of assay [16] is Thyrotropin receptor (Homo sapiens) (UniProt P16473). Put plainly: qHTS assay to identify small molecule antagonists of the thyroid stimulating hormone receptor (TSHR) signaling pathway (AID 1259385; calls by dose curve; further: nearly all actives have a fitted effect of over 20% in size). In outline:
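TSHR-HEK293 cells were plated and held 18 h at 37C/5% CO2, then given compound plus Ro20-1724 and stimulated with TSH at 1.5 ng/mL final. After 30 min at room temperature, cAMP was detected with cAMP-d2/anti-cAMP-cryptate (1 h) by fluorescence.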

The nature of assay [17]: qHTS assay to identify small molecule agonists of the estrogen receptor alpha (ER-alpha) signaling pathway in the presence of an antagonist - cell viability counter screen (AID 1259386).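 Further: series mostly up to about 92 µM; cells exposed to compounds for 22 h at 37 °C before the viability read; nearly all actives have a fitted effect of over 30% in size.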 The procedure, abridged:
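ICI-182,780 at 10.0nM final accompanies the compound titration (15 concentrations, 22hr, 37C) on VM7Luc4E2 cells. The CellTiter-Fluor fluorescence readout runs in the same wells as the luciferase assay.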

For assay [18], the target named is Progesterone receptor (Homo sapiens) (UniProt P06401). Put plainly: qHTS assay to identify small molecule agonists of the progesterone receptor (PR) signaling pathway (AID 1346784; calls by dose curve; further: nearly all actives have a fitted effect of over 30% in size). In outline:
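Using charcoal-stripped serum (2%) to limit endogenous steroids, PR-UAS-bla HEK 293T cells received compounds for 16 hr at 37C after 6 hr plating; beta-lactamase FRET fluorescence was recorded following 2 hr substrate loading at room temperature.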

Assay [19] shares this target. As to the kind of experiment: qHTS assay to identify small molecule antagonists of the progesterone receptor (PR) signaling pathway (AID 1346795; active means well fitted inhibition curve with a large enough effect in the signal ratio in the repeat runs, not every such curve was filed as active; the % refers to the signal ratio). In outline:
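Inhibition of R5020-induced (1 nM final) beta-lactamase reporter signal in PR-UAS-bla HEK293T cells was scored by FRET fluorescence after overnight (16 hr) compound treatment.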

The target in assay [20] is Androgen receptor (Homo sapiens) (UniProt P10275). Put plainly: qHTS assay to identify small molecule agonists of the androgen receptor (AR) signaling pathway in the presence of an antagonist (AID 1259381; calls by dose curve; further: nearly all actives have a fitted effect of over 15% in size). The procedure, abridged: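 Using human MDA-kb2 cells with an MMTV promoter–luciferase construct (AR and GR response elements), agonist activity is scored under 3.0uM nilutamide (final) co-treatment; 16hr incubation, 37C, luminescence readout via ONE-Glo.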
Chain of Androgen receptor (Homo sapiens) (P10275 whole entry, looked up): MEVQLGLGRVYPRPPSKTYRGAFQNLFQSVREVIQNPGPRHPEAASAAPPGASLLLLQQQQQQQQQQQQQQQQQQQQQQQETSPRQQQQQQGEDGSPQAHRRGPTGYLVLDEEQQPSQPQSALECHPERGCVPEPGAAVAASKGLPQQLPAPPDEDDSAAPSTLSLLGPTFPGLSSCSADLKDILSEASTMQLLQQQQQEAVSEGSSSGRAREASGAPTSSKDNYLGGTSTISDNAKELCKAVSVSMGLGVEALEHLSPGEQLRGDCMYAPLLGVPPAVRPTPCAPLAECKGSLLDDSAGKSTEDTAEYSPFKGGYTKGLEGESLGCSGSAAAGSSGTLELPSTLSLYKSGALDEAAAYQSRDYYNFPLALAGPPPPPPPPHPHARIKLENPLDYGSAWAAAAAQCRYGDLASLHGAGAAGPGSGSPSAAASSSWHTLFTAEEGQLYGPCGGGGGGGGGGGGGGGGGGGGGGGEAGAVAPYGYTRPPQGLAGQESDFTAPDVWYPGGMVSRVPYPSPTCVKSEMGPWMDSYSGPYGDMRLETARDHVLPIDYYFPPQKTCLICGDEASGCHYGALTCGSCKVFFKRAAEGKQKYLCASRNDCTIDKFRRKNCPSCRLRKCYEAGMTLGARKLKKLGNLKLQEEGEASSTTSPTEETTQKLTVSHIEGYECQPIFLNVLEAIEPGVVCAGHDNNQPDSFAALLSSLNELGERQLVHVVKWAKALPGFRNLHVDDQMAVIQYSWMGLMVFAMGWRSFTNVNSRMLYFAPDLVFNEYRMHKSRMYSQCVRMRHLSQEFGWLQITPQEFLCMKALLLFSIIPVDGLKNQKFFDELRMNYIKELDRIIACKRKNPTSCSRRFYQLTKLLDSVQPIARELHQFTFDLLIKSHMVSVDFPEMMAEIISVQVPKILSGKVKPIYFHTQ

Chain of Thyrotropin receptor (Homo sapiens) (P16473 whole entry, looked up): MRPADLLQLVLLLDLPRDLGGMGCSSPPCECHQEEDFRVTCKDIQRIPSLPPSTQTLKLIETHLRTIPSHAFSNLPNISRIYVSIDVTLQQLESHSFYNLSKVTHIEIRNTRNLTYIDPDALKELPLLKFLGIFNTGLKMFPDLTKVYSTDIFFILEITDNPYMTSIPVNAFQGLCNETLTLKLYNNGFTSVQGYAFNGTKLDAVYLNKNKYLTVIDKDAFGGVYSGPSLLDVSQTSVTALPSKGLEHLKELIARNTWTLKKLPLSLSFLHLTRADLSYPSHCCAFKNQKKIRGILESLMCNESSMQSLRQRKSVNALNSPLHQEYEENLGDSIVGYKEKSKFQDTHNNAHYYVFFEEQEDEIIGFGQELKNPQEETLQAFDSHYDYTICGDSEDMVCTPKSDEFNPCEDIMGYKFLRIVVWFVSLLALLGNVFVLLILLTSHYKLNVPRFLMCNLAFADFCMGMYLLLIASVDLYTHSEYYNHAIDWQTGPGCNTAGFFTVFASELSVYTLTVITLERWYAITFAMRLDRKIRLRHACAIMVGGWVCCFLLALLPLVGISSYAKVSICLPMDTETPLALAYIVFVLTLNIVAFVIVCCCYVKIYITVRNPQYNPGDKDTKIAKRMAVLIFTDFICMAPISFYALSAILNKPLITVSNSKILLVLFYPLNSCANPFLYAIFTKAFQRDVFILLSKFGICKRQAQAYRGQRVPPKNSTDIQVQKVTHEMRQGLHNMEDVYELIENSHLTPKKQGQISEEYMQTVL
Chain of Estrogen receptor beta (Homo sapiens) (Q92731 whole entry, looked up): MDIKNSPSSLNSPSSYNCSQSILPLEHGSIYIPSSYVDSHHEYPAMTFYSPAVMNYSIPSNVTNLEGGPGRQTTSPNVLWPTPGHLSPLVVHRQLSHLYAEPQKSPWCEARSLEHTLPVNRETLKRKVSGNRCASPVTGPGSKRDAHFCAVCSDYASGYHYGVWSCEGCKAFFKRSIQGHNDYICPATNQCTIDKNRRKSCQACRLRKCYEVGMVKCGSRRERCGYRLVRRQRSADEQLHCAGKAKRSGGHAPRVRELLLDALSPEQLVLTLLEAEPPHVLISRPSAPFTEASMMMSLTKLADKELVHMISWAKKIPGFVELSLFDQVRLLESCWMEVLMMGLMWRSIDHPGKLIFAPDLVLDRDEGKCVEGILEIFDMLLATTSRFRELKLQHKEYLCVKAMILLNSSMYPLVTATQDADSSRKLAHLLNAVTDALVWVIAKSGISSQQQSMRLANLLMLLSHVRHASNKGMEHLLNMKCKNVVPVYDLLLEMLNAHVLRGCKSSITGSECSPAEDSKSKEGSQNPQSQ
Chain of Progesterone receptor (Homo sapiens) (P06401 whole entry, looked up): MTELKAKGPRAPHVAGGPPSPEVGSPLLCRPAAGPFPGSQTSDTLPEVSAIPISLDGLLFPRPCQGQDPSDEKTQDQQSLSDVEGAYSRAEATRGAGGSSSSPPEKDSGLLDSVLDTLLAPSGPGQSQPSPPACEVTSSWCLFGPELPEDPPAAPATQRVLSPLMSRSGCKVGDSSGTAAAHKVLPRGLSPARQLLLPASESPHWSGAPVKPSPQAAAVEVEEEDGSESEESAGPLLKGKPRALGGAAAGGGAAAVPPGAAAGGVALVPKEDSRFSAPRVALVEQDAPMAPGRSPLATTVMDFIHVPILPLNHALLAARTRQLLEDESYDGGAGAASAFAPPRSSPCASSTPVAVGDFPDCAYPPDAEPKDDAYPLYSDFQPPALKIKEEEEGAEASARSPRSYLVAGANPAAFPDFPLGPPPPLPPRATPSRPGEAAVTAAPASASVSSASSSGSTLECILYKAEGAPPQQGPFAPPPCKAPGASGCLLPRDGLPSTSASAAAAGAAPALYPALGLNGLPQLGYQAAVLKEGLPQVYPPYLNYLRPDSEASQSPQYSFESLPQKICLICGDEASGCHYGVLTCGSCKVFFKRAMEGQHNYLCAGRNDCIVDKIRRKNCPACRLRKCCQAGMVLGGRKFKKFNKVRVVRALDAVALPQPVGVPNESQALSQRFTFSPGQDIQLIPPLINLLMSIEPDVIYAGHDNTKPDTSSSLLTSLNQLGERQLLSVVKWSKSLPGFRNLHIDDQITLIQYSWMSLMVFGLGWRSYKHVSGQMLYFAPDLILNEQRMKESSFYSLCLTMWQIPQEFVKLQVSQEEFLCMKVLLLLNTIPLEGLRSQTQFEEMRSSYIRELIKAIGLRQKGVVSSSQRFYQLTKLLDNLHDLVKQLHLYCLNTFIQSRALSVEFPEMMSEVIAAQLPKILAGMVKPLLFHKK
Chain of Estrogen receptor (Homo sapiens) (P03372 whole entry, looked up): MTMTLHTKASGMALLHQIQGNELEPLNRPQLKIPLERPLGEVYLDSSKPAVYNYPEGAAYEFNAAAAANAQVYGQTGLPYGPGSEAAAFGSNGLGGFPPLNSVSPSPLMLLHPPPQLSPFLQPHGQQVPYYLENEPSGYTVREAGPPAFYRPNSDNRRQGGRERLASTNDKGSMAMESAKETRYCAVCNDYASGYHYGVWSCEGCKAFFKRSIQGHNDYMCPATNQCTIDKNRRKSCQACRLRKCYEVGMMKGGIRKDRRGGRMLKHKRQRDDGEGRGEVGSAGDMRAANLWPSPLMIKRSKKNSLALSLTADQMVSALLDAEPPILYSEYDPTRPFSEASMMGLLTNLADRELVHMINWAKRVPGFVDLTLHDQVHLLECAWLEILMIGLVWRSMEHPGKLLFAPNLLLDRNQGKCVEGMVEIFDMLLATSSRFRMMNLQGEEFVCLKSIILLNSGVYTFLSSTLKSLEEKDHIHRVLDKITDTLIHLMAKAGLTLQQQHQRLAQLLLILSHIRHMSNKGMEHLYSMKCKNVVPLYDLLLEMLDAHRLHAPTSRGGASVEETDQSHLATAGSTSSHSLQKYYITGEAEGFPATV

For the molecule `NCCc1ccc(O)cc1`, the Potency entry in assay [1], in assay [3], in [5], in assay [6], in [8] and in assay [9] was “inactive” throughout. Further, the Potency result in [13], in assay [14], in [16] and in assay [19] was “inactive” throughout. Further, the call in assay [2], in [4], in assay [7], in [10], in assay [11] and in [15] was inactive. The result in assay [17] and in assay [18] was inactive. Moreover, in assay [12], the Potency is 60.6 µM (active) and inactive.
Regarding `CC(C)OC(=O)Nc1cccc(Cl)c1`, the Potency result in assay [1], in [5], in assay [6], in assay [8], in assay [9] and in [12] was “inactive” each time. Also, the Potency result in assay [13], in assay [14] and in assay [16] was “inactive” in each case. Also, the Potency in assay [3] is 15.1 µM (active) and 13.7 µM (active). Besides, the molecule was called inactive in [4], in assay [7], in [10], in assay [11], in assay [15] and in assay [17]. For the same molecule, in assay [18], the call was inactive.
Consider `Clc1ccc(Cl)cc1`, for which the Potency result in [1], in [3], in assay [5], in assay [6], in [9] and in assay [12] was “inactive” in each case. Also, the Potency entry in assay [13], in [14], in assay [16] and in assay [19] was “inactive” each time. Further, the outcome in assay [2], in assay [4], in assay [7], in assay [10], in assay [11] and in [15] was inactive. For the same molecule, the result in [17] and in assay [18] was inactive.
For the molecule `C1CN2CCN1CC2`, the Potency entry in assay [1], in assay [3], in assay [5], in [6], in [8] and in [9] was “inactive” in each case. The Potency entry in [12], in assay [13], in assay [14], in assay [16] and in assay [19] was “inactive” in each case. The call in assay [4], in assay [7], in assay [10], in assay [11], in assay [15] and in assay [17] was inactive. Further, the call in assay [18] was inactive.
`CCCN(CCC)N=O`: the Potency entry in [1], in [3], in assay [5], in [6], in [8] and in assay [9] was “inactive” each time. The Potency result in assay [12], in assay [13], in assay [14], in assay [16] and in [19] was “inactive” in each case. Further, the molecule was called inactive in [4], in assay [7], in [10], in assay [11], in assay [15] and in assay [17]. In addition, in assay [18], the molecule was classed as inactive.
In the case of `BrCCBr`, the Potency result in [1], in assay [3], in assay [5], in assay [6], in [8] and in assay [9] was “inactive” throughout. Further, the Potency result in assay [12], in [13], in assay [14], in assay [16] and in [19] was “inactive” each time. Moreover, the outcome in assay [4], in assay [7], in assay [10], in [11], in assay [15] and in assay [17] was inactive. Further, the result in assay [18] was inactive.
Regarding `CCCCN(CC)C(=O)SCCC`, the Potency entry in assay [1], in assay [3], in [5], in [6], in assay [8] and in [9] was “inactive” each time. The Potency entry in [12], in assay [13], in assay [14], in assay [16] and in assay [19] was “inactive” in each case. The call in assay [4], in assay [7], in assay [10], in assay [11], in assay [20] and in [15] was inactive. Also, the outcome in [17] and in assay [18] was inactive.
As for `CCCCCOC(=O)c1ccccc1C(=O)OCCCCC`, the Potency result in assay [1], in assay [3], in assay [5], in [6], in assay [8] and in [9] was “inactive” throughout. Further, the Potency entry in assay [12], in assay [13], in assay [14] and in [16] was “inactive” throughout. Moreover, the call in assay [4], in assay [7], in assay [10], in [11], in assay [15] and in assay [17] was inactive. The molecule was called inactive in assay [18].
